# According to PubChem BioAssay (NCI):
# About 83,000 compounds went through this panel and 20% of them were active in at least one assay; those are over-represented in the sample as a whole.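 Note: values are percent growth. 100 is the growth of untreated cells, values between 100 and 0 indicate rising inhibition; between -100 and 0 indicates cell death.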 Active and inactive are the calls of the source.
# Tested on: SNB-19 CNS
# Experiment: NCI-60 one-dose screen, 48 h (100 = growth as untreated, 0 = no growth, -100 = all killed)
# Conditions: 10 µM unless noted
# Protocol: Growth inhibition of the SNB-19 human tumor cell line is measured as a screen for anti-cancer activity. Cells are grown in 96 well plates and exposed to the test compound for 48 hours. Compounds are tested at a single concentration, which is 10^-5 M for most compounds. The reported endpoint is percent growth (GI% or GIPRCNT), where numbers from 0 - 100% represent growth inhibition, and numbers from -100% - 0 represent cell death. For example, a value of 40 represents 60% growth inhibition. A value of 0 means no net growth occurred over the course of the experiment. A value of -40 indicates 40% of cells at the beginning of the experiment died by the end of the experiment. A value of -100 means all cells are dead at the end of the experiment.
# NCI-60 Human Tumor Cell Lines Screen was performed using the standard one-dose NCI protocol, which is described in more detail at https://dtp.cancer.gov/discovery_development/nci-60/default.htm.
# Compounds with GIPRCNT values below 10 were considered active. Activity score was based on GIPRCNT using the following formula: […]
# Score is 0 for GIPRCNT values of 100 or above, 50 for GIPRCNT values of 0, and 100 for GIPRCNT values of -100.
row,SMILES,growth
1,Cn1cc(-c2nc(-c3c[nH]c4ccccc34)cs2)c2cccnc21,51.6% (inactive)
2,O=C1c2ccccc2-c2nccc3cc(Cl)nc1c23,105% (inactive)
3,Oc1cc(O)c2c(=S)cc(-c3ccc(Cl)cc3)oc2c1,17.5% (inactive)
4,Oc1cccc(Nc2nccc(-c3ccc4ccccc4c3)n2)c1,28.7% (inactive)
5,COc1ccc(CN2C(=O)/C(=C\c3cc(OC)c(OC)c(OC)c3)c3cc(OC)ccc32)cc1,59.8% (inactive)
6,COc1ccc(-c2cc(NC(=O)Nc3ccc(O)cc3)no2)cc1,91.5% (inactive)
7,COc1ccc2nc3cc(Cl)ccc3c(N3CCN(c4nccc(Nc5ccc(Cl)cc5)n4)CC3)c2c1,92% (inactive)
8,CCOC(=O)c1cnc2cc(Cl)c(F)cc2c1Nc1cccc(NS(C)(=O)=O)c1,93.9% (inactive)
9,Cn1cc(-c2csc(-c3cn(C)c4ncccc34)n2)c2ccccc21,42.4% (inactive)
10,C[C@]12C[C@@H](c3ccoc3)OC(=O)[C@@H]1CC[C@]1(C)[C@@H]2CC[C@@H](O)[C@]1(C)O,76.5% (inactive)
11,CC1=C(NCCN2CCCC2)C(=O)c2c(OCc3cccc(Cl)c3)cccc2C1=O,99.4% (inactive)
12,COc1ccc(C(=O)c2sc3nc4c(cc3c2N)CCCC4)cc1OC,71.3% (inactive)
13,Cc1cc(Nc2nc(-c3cccnc3)nc3ccccc23)n[nH]1,77.6% (inactive)
14,Cc1ccc(NC(=O)c2sc3nc4c(cc3c2N)C(=O)CCC4)cc1C,69.3% (inactive)
15,CC(=O)C1=C(O)C=C2Oc3c(C(=O)/C=C/c4ccccc4)c(O)c(C)c(O)c3[C@]2(C)C1=O,21.6% (inactive)
16,O=S(=O)(NCCCNc1cc(-c2cn(-c3ccccc3)nc2-c2cccc(O)c2)ccn1)c1ccccc1,77.5% (inactive)
17,CC1=C(C)C(=O)OC([C@](C)(O)[C@]2(O)CC[C@@]3(O)[C@@H]4C[C@H]5O[C@]56CC=CC(=O)[C@]6(C)[C@H]4CC[C@]23COC(=O)c2ccc(C)o2)C1 (stereo not given in full),-85% (active)
18,CCn1cc2c(cc1=O)-c1nc3ccccc3c3ccnc(c13)C2=O,37.4% (inactive)
19,O=C(C[C@@H](C(=O)NCc1cccc(C(F)(F)F)c1)N1C(=O)[C@@H](N2C(=O)OC[C@@H]2c2ccccc2)[C@H]1/C=C/c1ccccc1)NC1CCN(Cc2ccccc2)CC1,84.6% (inactive)
20,CSc1ccc(N=C=C(c2ccccc2)c2ccccc2)cc1,91.7% (inactive)

row,SMILES,growth
1,Cc1nc2nc(N)nc(N)c2nc1C,95.1% (inactive)
2,Cn1cc(-c2ccc(-c3cn(C)c4ncccc34)[nH]2)c2cccnc21,76% (inactive)
3,COc1cc2c(cc1O)CCc1cc(O)cc(OC)c1-2,98% (inactive)
4,CC1(C)OCC2OC3(C(=O)O)OC(C)(C)OC3C2O1 (stereo not given),100% (inactive)
5,CCN(CC)C12CCCCC1(C)C(C#N)(C#N)C(C#N)=C(N)O2 (stereo not given),106% (inactive)
6,COc1ccc2nc3cc(Cl)ccc3c(N3CCN(c4ccnc(N5CCN(C)CC5)n4)CC3)c2c1,94.5% (inactive)
7,COCCOc1ccc(-c2nc3ccc(-c4nc5ccc(N6CCN(C)CC6)cc5[nH]4)cc3[nH]2)cc1,7.61% (active)
8,CC1=N/C(=C\c2cccc(Br)c2)C(=O)O1,105% (inactive)
9,O=[N+]([O-])c1cccc(-c2nc3sccn3c2-c2ccnc(NCCCNS(=O)(=O)c3ccc(F)cc3)n2)c1,29.3% (inactive)
10,CCOC(=O)C12CCCC1=CC(=O)CC2 (stereo not given),99.9% (inactive)
11,CN1C2CCC1/C(=C\c1ccc(Cl)cc1)C1=C2[C@@H](c2ccc(Cl)cc2)C(C#N)=C(N)O1 (stereo not given in full),99.8% (inactive)
12,COc1ccccc1N1CCN(CCn2c(=O)c3c(c4ccccc4n3C)n(C)c2=O)CC1,95.2% (inactive)
13,COc1cc(C2CC(=O)Nc3c2cnn3Cc2ccco2)cc2c1OCCO2 (stereo not given),97.9% (inactive)
14,COc1ccc(-n2cc(-c3ccccc3)c3c(SCC(=O)N/N=C/c4ccc([N+](=O)[O-])cc4)ncnc32)cc1,99.7% (inactive)
15,Nc1cccc(-c2nc3sccn3c2-c2ccnc(NCCCNS(=O)(=O)c3ccc(C(F)(F)F)cc3)n2)c1,29.1% (inactive)
16,O=[N+]([O-])c1cccc(-c2nc3sccn3c2-c2ccnc(NCCCNS(=O)(=O)c3cccc(F)c3)n2)c1,41.2% (inactive)
17,N=c1c2ccccc2nc2n1CCCCC2,103% (inactive)
18,CCCCCCCCCCCCCCCCCCSC1=CC(=O)C(OC)=C(OC)C1=O,91.9% (inactive)
19,COc1ccc(C2c3ccc4ccccc4c3Oc3ncnc(N)c32)cc1 (stereo not given),91.2% (inactive)
20,NC(=S)N/N=C/c1cc(-c2cccc(N)c2)ccn1,42.9% (inactive)
